# Results: PubChem BioAssay AID720517 (National Center for Advancing Translational Sciences (NCATS), 2013)
# Results filed as inconclusive are left out. Activity calls are given as the source filed them. Calls follow the shape of the dose curve; as a rule, active = well fitted activation curve with a large enough effect; inconclusive = small, poorly fitted or top-dose-only effect; inactive = flat fitted curve, though single readings scatter.
# Experiment: qHTS for Inhibitors of Cell Surface uPA Generation: FP59 Counterscreen for Cherry-picked Compounds; as to activity (protection from FP59): 0% is about no effect
# Settings: FP59 anthrax toxin cytotoxicity counterscreen, cells; series mostly up to 115 µM; activity (protection from FP59): at the top concentration
# Potency is read from the fitted curve at half-maximal effect.
SMILES,activity (protection from FP59),Potency
Cc1ccc(NC2CCCN(C(=O)Cc3nonc3C)C2)cc1C (configuration not stated),-1.47% (inactive),–
COc1ccc(NS(=O)(=O)c2cc(NS(=O)(=O)c3cc(C(=O)O)ccc3OC)ccc2C)cc1,-1.08% (inactive),–
O=C(NCCc1cn2ccsc2n1)c1cccs1,-1.28% (inactive),–
S=C(Nc1ccccc1Cl)N1CCCC(c2ccccc2)=N1,–,23.3 µM (active)
COc1ccccc1NC(=O)Cn1ncc2c1-c1ccccc1OC2,-1.3% (inactive),–
COc1cc(SC)ccc1C(=O)OCc1nc2ccsc2c(=O)[nH]1,-1.26% (inactive),–
COc1ccc(C(=O)NC(=S)Nc2ccc(NC(=O)c3ccco3)cc2)cc1[N+](=O)[O-],-1.56% (inactive),–
Cc1ccc(S(=O)(=O)N2CCC(C(=O)OC(C)C(=O)NC3CCCCC3C)CC2)cc1 (configuration not stated),-0.445% (inactive),–
COC(=O)C1=CN(Cc2ccc(F)cc2)C=C(C(=O)OC)C1c1ccc(O)c(OC)c1,0.908% (inactive),–
CCC(C(=O)NCc1ccc(C)cc1)c1ccccc1 (configuration not stated),-1.46% (inactive),–
CCN(CC)c1ccc(C=NCCc2ccc(S(N)(=O)=O)cc2)cc1,-0.849% (inactive),–
CC1Cc2nc(SCC(=O)Nc3ccc4c(c3)OCO4)n(-c3ccc(F)cc3)c(=O)c2S1 (configuration not stated),-1.41% (inactive),–
CCOCc1nnc(NC(=O)C2CCN(C(=O)C3CC(=O)N(c4ccc(C)cc4)C3)CC2)s1 (configuration not stated),-1.45% (inactive),–
CS(=O)(=O)Nc1cccc(C2=NN(S(=O)(=O)c3ccccc3)C(c3ccco3)C2)c1 (configuration not stated),-1.08% (inactive),–
Cn1nc(C(C)(C)C)c([N+](=O)[O-])c1C(=O)N1CCOCC1,-1.4% (inactive),–
O=C(OCC(=O)N1CCOCC1)c1c(Cl)ccc(Cl)c1Cl,-1.43% (inactive),–
CC(CCc1ccccc1)NC(=O)c1ccc(NC(=O)c2cccc(Br)c2)cc1 (configuration not stated),-1.22% (inactive),–
COc1ccccc1N1CCN(C2CC(=O)N(c3ccccc3)C2=O)CC1 (configuration not stated),-1.38% (inactive),–
CCOc1ccc(/C=N/NC(=S)Nc2c(C)cccc2C)cc1,-1.17% (inactive),–
CCc1ccccc1N1C(=O)CC(Sc2nccc(C)n2)C1=O (configuration not stated),-1.23% (inactive),–
CC(=O)c1ccc(N=C2SCCCN2C(=O)C2CCCCC2)cc1,-0.984% (inactive),–
O=C(NCc1ccccn1)C1CCN(C(=O)c2cc3sccc3n2Cc2ccc(F)cc2)CC1,-1.21% (inactive),–
